Screens as filed in PubChem BioAssay.
p53 reactivator – restores transcriptional activity of mutant p53. H1299 p53-A138V BP100-luciferase reporter, luminescence, 24 h. Potency, µM (top dose mostly 92.2 µM), most hits filed as activators. actives 0.063% (n = 320,000). AID 504706; also: nearly all actives have a fitted effect of over 45% in size
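p53-null H1299 cells stably carrying temperature-sensitive p53-A138V and a BP100-luciferase reporter were pinned with compounds (4-point, 1:5 series) and held 24 hrs at 37 deg C. Luminescence was read 10 min after detection reagent.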
RORgamma inh – blocks mouse ROR gamma transcriptional activity. P51450. Drosophila S2 Gal4-RORgamma UAS-luciferase reporter, 20 h. Potency, µM (doses to about 53.6 µM), usual class: inhibitors. actives 5.4% (n = 310,000). AID 2551; also: nearly all actives have a fitted effect of over 60% in size
Target sequence (P51450 whole entry, looked up, the tested form may be a part): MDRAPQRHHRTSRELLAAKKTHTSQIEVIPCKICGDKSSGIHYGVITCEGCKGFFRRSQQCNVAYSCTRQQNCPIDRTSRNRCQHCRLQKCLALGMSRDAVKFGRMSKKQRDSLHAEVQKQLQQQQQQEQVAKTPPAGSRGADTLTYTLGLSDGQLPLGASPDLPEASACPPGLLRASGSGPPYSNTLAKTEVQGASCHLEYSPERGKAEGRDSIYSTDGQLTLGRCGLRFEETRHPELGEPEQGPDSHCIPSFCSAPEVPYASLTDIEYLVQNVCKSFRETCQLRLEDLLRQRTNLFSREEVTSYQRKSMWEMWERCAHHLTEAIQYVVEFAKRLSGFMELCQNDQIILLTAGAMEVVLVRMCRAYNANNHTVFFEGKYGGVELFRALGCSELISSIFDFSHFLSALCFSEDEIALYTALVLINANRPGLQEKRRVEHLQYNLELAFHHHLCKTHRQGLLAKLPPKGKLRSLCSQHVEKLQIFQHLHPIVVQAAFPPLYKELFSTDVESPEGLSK
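Luciferase reporter read in Schneider cells carrying Gal4-RORγ (mouse) and UAS-Photinus luciferase; cells given compound 1 h before 700 uM copper sulfate induction, then incubated 20 h at ambient temperature.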
BRCA1 expr act – increases BRCA1 expression. MCF7-BRCA1-FFLuc reporter, luminescence, 48 h; response scale: scaled: vehicle 0%, 10 µM genistein 100%. Potency, µM (doses to about 46.1 µM), usual class: activators. actives 1.1% (n = 380,000); also: nearly all actives have a fitted effect of over 80% in size
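Compounds are tested at multiple concentrations on MCF7 BRCA1-luciferase reporter cells seeded at 2000 per well; after 48 h, a single luminescence end-point is taken and curves fitted to the normalized data.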
Giardia kill – kills Giardia lamblia; activity change, % at 7.66 µM, hits read low; Giardia lamblia trophozoite viability; actives 0.15% (n = 340,000); in the data active = activity change below about -80%; inconclusive = between about -30% and that limit;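 also: parasites exposed to compound for two days anaerobically before the ATP read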
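ATP-content bioluminescence gauges trophozoite survival. Cells (100/well) receive compound and incubate anaerobically for 48 hrs at 37 deg C; detection reagent follows for 15-30 min at room temperature.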
Gal4-VP16 FLuc – counter-screen for ROR gamma inhibitors: Gal4-VP16 reporter. Drosophila S2 Gal4-VP16 UAS-luciferase, luminescence, 20 h. Potency, µM (titrated, usually from 53.6 µM), actives largely listed as inhibitors. actives 3.5% (n = 310,000). AID 2546;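 also: Gal4-VP16 expression switched on by copper sulfate through the metallothionein promoter; nearly all actives have a fitted effect of over 50% in size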
ELG1 DNA repair – blocks ELG1-dependent DNA repair in HEK293T cells | AID 504467 | Potency, µM (series often up to 46.1 µM), actives largely listed as inhibitors | HEK293T ELG1-luciferase reporter, luminescence, 16 h; DNA damage induced by 5-fluorouridine | actives 2.3% (n = 330,000); also: nearly all actives have a fitted effect of over 55% in size
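Reporter activity after DNA damage by 5-fluorouridine is monitored. Compound-treated cells incubate 16 hr at 37 °C, then ONE-Glo is added for 30 min before luminescence reading.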
Of the large screens only hits and unclear results are named; the others gave an inactive call. Rows were chosen to be rich in hits. Some 7.6% of all compounds tested hit in one or more screens of this group. Unless noted, calls follow the shape of the dose curve; as a rule, active = well fitted curve in the direction sought with a large enough effect; inconclusive = small, poorly fitted or top-dose-only effect, or another doubt; inactive = no such curve, though single readings can be large; an effect the other way counts as inactive or inconclusive.

NCCCCNS(=O)(=O)c1ccc2c(Cl)cccc2c1	none (no result: p53 reactivator, BRCA1 expr act, Giardia kill, ELG1 DNA repair)
CC(C)(C)C1CCC(=NNC(=S)Nc2cccnc2)CC1 (stereo not drawn)	RORgamma inh inconclusive
CC(C)C(NS(=O)(=O)c1ccccc1)C(=O)N1CCCC1 (stereo not drawn)	none
COc1ccccc1-c1n[nH]c(=S)n1-c1ccccc1	p53 reactivator inconclusive, RORgamma inh 11µM, Gal4-VP16 FLuc inconclusive
CC(C)C(=O)N[C@@H]1c2ccccc2CC[C@@H]1O	none (no result: RORgamma inh, Gal4-VP16 FLuc)
CCOCCn1ccc2c(OCC(=O)Nc3ccc(OC)c(OC)c3)cccc2c1=O	ELG1 DNA repair inconclusive (no result: RORgamma inh, Gal4-VP16 FLuc)
O=C(O)CCCn1cc(NC(=O)COc2ccc(F)cc2F)cn1	none
O=C(NC(=S)Nc1ccccc1N1CCOCC1)c1ccc([N+](=O)[O-])cc1	RORgamma inh 8.9µM, Gal4-VP16 FLuc inconclusive, ELG1 DNA repair inconclusive
COc1ccc(-c2coc3c(C(=O)NCCN4CCOCC4)cccc23)c(C)c1	none (no result: p53 reactivator, RORgamma inh, Giardia kill, Gal4-VP16 FLuc, ELG1 DNA repair)
CCOCC(=O)Nc1cc(C(F)(F)F)ccc1Oc1cccc(Br)c1	none
COc1ccc(CC2(CO)CCN(Cc3ccc(OC(F)(F)F)cc3)CC2)cc1	none
COc1cc(/C=C/C(=O)OCC(=O)N2CCCC2)ccc1OCC#N	none (no result: RORgamma inh, Gal4-VP16 FLuc)
O=C(/C=C/c1cccs1)Nc1nncs1	ELG1 DNA repair inconclusive
Cc1ccc(C(=O)Nc2ccc3c(c2)OCCO3)cc1	RORgamma inh 10µM, BRCA1 expr act inconclusive, Giardia kill inconclusive, Gal4-VP16 FLuc 10µM, ELG1 DNA repair inconclusive
CCCc1nc2ccc(NC(=O)c3ccco3)cc2c(=O)n1Cc1ccc(Cl)cc1	ELG1 DNA repair inconclusive
C=CC[n+]1c(-c2ccc(OC)c(OC)c2)csc1NNC(=O)Nc1ccccc1	RORgamma inh 10µM, Gal4-VP16 FLuc inconclusive, ELG1 DNA repair inconclusive
C(=C\c1ccnc2ccccc12)/c1ccccc1	none (no result: p53 reactivator, RORgamma inh, Giardia kill, Gal4-VP16 FLuc, ELG1 DNA repair)
COc1cccc(C2=NN(C(=O)c3cccs3)C(O)(C(F)(F)F)C2)c1 (stereo not drawn)	ELG1 DNA repair inconclusive
CCN(CC)C(=O)C1CCN(S(=O)(=O)c2c(C)noc2/C=C/c2cccc(C)c2)CC1	ELG1 DNA repair inconclusive (no result: p53 reactivator)
COC(=O)/C(=C\Nc1ccc(Cl)cc1Cl)NC(=O)c1ccc(OC)cc1	none
COc1ccc(NC(=O)c2sc3nc(N4CCCC4)c4c(c3c2N)CC(C)(C)OC4)cc1	ELG1 DNA repair 5.8µM
COC(=O)Oc1ccc(/C=N/NC(=O)CSCc2ccccc2Br)cc1OC	RORgamma inh inconclusive, Gal4-VP16 FLuc 12.6µM, ELG1 DNA repair inconclusive
CCCOc1ccc2[nH]c(C(=O)N/N=C/c3cc(OC)c(OC)c(OC)c3)cc2c1	RORgamma inh inconclusive, ELG1 DNA repair inconclusive
Cc1ccc(NC(=S)NC(=O)c2ccccc2)cc1NC(=S)NC(=O)c1ccccc1	RORgamma inh 1.41µM, Gal4-VP16 FLuc 7.08µM, ELG1 DNA repair inconclusive
N#Cc1c(-c2ccc([N+](=O)[O-])cc2)nc2n(c1=O)CCS2	Giardia kill inconclusive
Cc1ccsc1C=Nc1ccc(O)cc1	RORgamma inh 10µM, Gal4-VP16 FLuc inconclusive
COc1ccc(-c2nnc(-c3ccc(N(C)C)cc3)o2)cc1	RORgamma inh 0.794µM, BRCA1 expr act inconclusive (no result: p53 reactivator, ELG1 DNA repair)
Fc1ccc(-c2nc3n(n2)Cc2ccccc2-3)cc1	p53 reactivator inconclusive, Gal4-VP16 FLuc inconclusive, ELG1 DNA repair inconclusive
S=c1[nH]nc(COc2ccc3c(c2)OCO3)n1-c1ccccc1	RORgamma inh 3.5µM, Gal4-VP16 FLuc 11µM
CCOC(=O)C1=C(CC)Nc2ccccc2N=C1NC(=O)CCN1C(=O)C2CCCCC2C1=O (stereo not drawn)	ELG1 DNA repair inconclusive
S=C(Nc1ccc(Cl)c(Cl)c1)NN1CCOCC1	RORgamma inh 7.94µM, Gal4-VP16 FLuc 10µM
COc1ccc(C)cc1NS(=O)(=O)c1ccc(Br)s1	none
O=C1C(=O)N(CCN2CCOCC2)C(c2ccc([N+](=O)[O-])cc2)/C1=C(/O)c1ccc2c(c1)OCO2 (stereo not drawn)	RORgamma inh 7.9µM, Gal4-VP16 FLuc 11µM, ELG1 DNA repair inconclusive
COc1ccc(-c2cn3nc4c(nc3n2)CCCC4)cc1	RORgamma inh inconclusive, Gal4-VP16 FLuc 1.26µM, ELG1 DNA repair inconclusive
N/C(Cc1ccc([N+](=O)[O-])cc1)=N\OC(=O)C(c1ccccc1)c1ccccc1	RORgamma inh inconclusive, Gal4-VP16 FLuc 10µM
COc1cccc(C(O)c2nc(-c3ccccc3)cs2)c1 (stereo not drawn)	none (no result: p53 reactivator, RORgamma inh, Giardia kill, Gal4-VP16 FLuc, ELG1 DNA repair)
CCN(C(=O)CSc1nc2ccc(O)cc2c(=O)n1-c1ccc(OC)c(OC)c1)C1CCS(=O)(=O)C1 (stereo not drawn)	none (no result: RORgamma inh, Gal4-VP16 FLuc)
Cc1cc(C(=O)N/N=C/c2ccc([N+](=O)[O-])s2)n[nH]1	Giardia kill -90, Gal4-VP16 FLuc inconclusive, ELG1 DNA repair 16µM
CSc1ccccc1NC(=S)Nc1cc(C)cc(C)c1	RORgamma inh 6.3µM, Gal4-VP16 FLuc 14µM
Cc1cc(NC(=O)c2ccc(S(=O)(=O)N(C)CC3CCCO3)cc2)no1 (stereo not drawn)	RORgamma inh inconclusive
C[C@@H]1CN([C@H](C)CO)C(=O)c2cc(NS(=O)(=O)c3cccs3)ccc2O[C@H]1CN(C)Cc1ccccc1	none (no result: RORgamma inh, Gal4-VP16 FLuc)
Cc1ccc(C(=O)NC(=O)OCCn2c(C)cnc2[N+](=O)[O-])cc1	Giardia kill -88
COC(=O)c1c(NC(=O)CCc2ccc(C)o2)sc(C)c1C	RORgamma inh inconclusive, Gal4-VP16 FLuc 12.6µM
